Compound activity (PubChem)
VACV mCherry inh: vaccinia inhibition (mCherry reporter); Potency, µM (series often up to 36.5 µM), for inactives: at the top dose activity change, negative = inhibition, hits mostly inhibitors; Vaccinia virus mCherry reporter infection, fluorescence; hit rate 0.63% among 310,000; calls by dose curve; tested in A549 cells; also: potency is read from the fitted curve at half-maximal effect; nearly all actives have a fitted effect of over 35% in size
FMDV antiviral: antivirals against foot and mouth disease virus. Potency, µM (doses to about 57.9 µM), without a hit: top-dose activity change, negative = inhibition, hits mostly inhibitors. FMDV antiviral cell-based qHTS. hit rate 1.2% among 410,000. AID 1159524; calls by dose curve; tested in HEK293T cells; also: read-out not given here; potency is read from the fitted curve at half-maximal effect; nearly all actives have a fitted effect of over 45% in size
Vaccinia Venus: vaccinia inhibition (Venus reporter); AID 720580; Vaccinia virus Venus reporter expression, fluorescence; Potency, µM (titrated, usually from 36.5 µM), for the others: top-dose activity change, negative = inhibition, actives largely listed as inhibitors; hit rate 0.46% among 330,000; calls by dose curve; tested in A549 cells; also: potency is read from the fitted curve at half-maximal effect; nearly all actives have a fitted effect of over 30% in size
FBPA Giardia inh: Giardia lamblia aldolase inhibition | A8B2U2 | hit rate 0.71% among 290,000 | Potency, µM (highest dose often 59.6 µM), for inactives: at the top dose activity, negative = inhibition, hits mostly inhibitors | purified Giardia FBPA; also: potency is read from the fitted curve at half-maximal effect; nearly all actives have a fitted effect of over 55% in size
Target sequence (A8B2U2 whole entry, looked up): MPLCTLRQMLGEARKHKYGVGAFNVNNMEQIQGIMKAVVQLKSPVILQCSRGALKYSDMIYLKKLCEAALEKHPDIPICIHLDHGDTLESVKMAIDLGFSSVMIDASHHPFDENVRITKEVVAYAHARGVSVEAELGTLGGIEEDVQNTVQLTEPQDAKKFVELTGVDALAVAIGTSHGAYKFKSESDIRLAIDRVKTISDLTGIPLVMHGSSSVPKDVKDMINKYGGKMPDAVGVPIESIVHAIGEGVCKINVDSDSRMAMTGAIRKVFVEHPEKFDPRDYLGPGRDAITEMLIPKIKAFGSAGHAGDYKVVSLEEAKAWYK
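40 nM FBPA preincubated 10 min at RT with compound (up to 57.5 uM final), then substrate plus GAPDH/TPI/NAD/arsenate coupling and diaphorase/resazurin added. Fluorescence read after 20 min at RT, 525/598 nm.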
HCV inh: HCV inhibition | Huh7.5.1 HCVcc-Cre infection, luciferase reporter, 44 h | Potency, µM (top dose mostly 41.8 µM), without a hit: at the highest dose activity change, negative = inhibition, most hits filed as inhibitors | hit rate 3.4% among 340,000 | AID 651820; also: potency is read from the fitted curve at half-maximal effect
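Seed cells (1,000/well) for 4 h; treat with compound and infect with HCVcc-Cre, moi about 0.5. Incubate 44 h, then detect luciferase activity.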
HCMV inh: human cytomegalovirus inhibition | HFF cells, HCMV-luciferase reporter, 72 h; stronger effect = lower value | activity change, negative = inhibition, % at 57.5 µM | hit rate 4.5% among 410,000; in the data active = activity change below about -60%; inconclusive = no clear call, values can overlap the other calls; inactive = above about -39%
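Two compound doses tested in HFFs infected with HCMV-luciferase, MOI 1 PFU/cell, 72 h at 37C. Lysate luminescence read with OneGlo; data normalized against buffer-only and 10uM Salinomycin inhibitor controls.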
* marks the source's active call; other numbers are inactive results; ! = a repeat was not active; [ ] = remark or other dose. Sampled rows, rich in hits. Any-hit rate of the full collection: about 7.5%. Unless noted, calls follow the shape of the dose curve; as a rule, active = well fitted curve in the direction sought with a large enough effect; inconclusive = small, poorly fitted or top-dose-only effect, or another doubt; inactive = no such curve, though single readings can be large; an effect the other way counts as inactive or inconclusive. % is scaled to controls: 0 for no effect and ±100 for the full control effect.

Results for O=C(CCc1ccc(O)cc1)c1c(O)cc(O)cc1O ?
VACV mCherry inh: -5%; FMDV antiviral: 2%; Vaccinia Venus: -17%; FBPA Giardia inh: -4%; HCV inh: -22%[8.37 µM]; HCMV inh: -14

Results for CCCc1nc(SCC(=O)N2CCCc3ccccc32)c2c(=O)n(C)c(=O)n(C)c2n1 ?
VACV mCherry inh: -3%; FMDV antiviral: -24%; Vaccinia Venus: -28%; FBPA Giardia inh: 8%; HCV inh: 10µM*

How did CC1CCc2nc(NC(=O)CN3CCN(c4ccccc4)CC3)sc2C1 (stereo not given) do in these assays?
FMDV antiviral: inconclusive; Vaccinia Venus: -10%; FBPA Giardia inh: 6%; HCV inh: 5%; HCMV inh: 3

Results for Cc1ccn2c(=O)nc(SCC(=O)NCc3ccccc3Cl)nc2c1 ?
VACV mCherry inh: -14%; FMDV antiviral: -17%; Vaccinia Venus: -5%; HCV inh: 7%[8.37 µM]; HCMV inh: -8

Results for COc1ccc(N2C(=O)/C(=C/c3ccc([N+](=O)[O-])cc3)C=C2c2ccccc2)cc1 ?
VACV mCherry inh: inactive; Vaccinia Venus: 4%; FBPA Giardia inh: -3%; HCV inh: inconclusive; HCMV inh: -101*

Results for S=C(NCCc1ccc(Cl)cc1)NC1CC1 ?
FMDV antiviral: 26%; FBPA Giardia inh: -19%; HCV inh: 11%; HCMV inh: -75*

Results for CS(=O)(=O)Nc1cccc(NC(=O)c2ccc(-n3ccnc3)c3ccoc23)c1 ?
VACV mCherry inh: 1%; FMDV antiviral: -8%; Vaccinia Venus: -1%; HCMV inh: -63*

What do the screens show for `COC(=O)c1ccccc1NC(=O)N1CCN(c2ccc(F)cc2)CC1`?
FMDV antiviral: -23%; FBPA Giardia inh: -3%; HCV inh: -28%; HCMV inh: -63*

What do the screens show for `C/C1=C\CCC2C(/C=C(\C)CC1)OC(=O)C2CN1CCCCC1` (stereo not given)?
VACV mCherry inh: inconclusive; FMDV antiviral: -19%; Vaccinia Venus: -16%; FBPA Giardia inh: -4%; HCV inh: -29%; HCMV inh: -16

Results for COC(=O)CCNC(=O)N1CCN(c2nnc(C)c3c(C)n(-c4ccccc4)nc23)CC1 ?
VACV mCherry inh: -1%; FMDV antiviral: -26%; Vaccinia Venus: 3%; HCMV inh: -4

What do the screens show for `COc1cccc(S(=O)(=O)c2nc(C)c3c(n2)CCC3)c1`?
FMDV antiviral: 13µM*; FBPA Giardia inh: 7%; HCV inh: 4%; HCMV inh: -81*

Results for Nc1ccc2c(c1)C(=O)c1ccccc1-2 ?
VACV mCherry inh: inconclusive; FMDV antiviral: 0%; Vaccinia Venus: -17%; HCV inh: inconclusive; HCMV inh: 39

How did CCOc1ccc(S(=O)(=O)N(CC)CC(=O)NC2CCS(=O)(=O)C2)cc1 (stereo not given) do in these assays?
FMDV antiviral: -8%; HCV inh: 4%; HCMV inh: -3

What do the screens show for `CCOc1ccc(C2C(C(=O)/C=C/c3ccco3)=C(O)C(=O)N2CCN2CCOCC2)cc1OC` (stereo not given)?
VACV mCherry inh: 10%; FMDV antiviral: 13%; Vaccinia Venus: 3%; FBPA Giardia inh: 7.9µM*; HCV inh: 25%; HCMV inh: 31

Results for COC(=O)c1cccnc1-n1c(=O)c2cccnc2n(Cc2cccc([N+](=O)[O-])c2)c1=O ?
FMDV antiviral: -16%; FBPA Giardia inh: -2%; HCV inh: -4%; HCMV inh: -86*

How did CCOC(=O)c1c(NC(=O)CN2CCCc3ccccc32)sc(C)c1C do in these assays?
VACV mCherry inh: 6%; FMDV antiviral: -22%; Vaccinia Venus: 0%; FBPA Giardia inh: -1%; HCV inh: 3.2µM*; HCMV inh: -36

Results for CCOc1ccc(-n2c(C)nc3c(cnn3-c3ccc(Cl)cc3)c2=O)cc1 ?
VACV mCherry inh: -15%; FMDV antiviral: -15%; Vaccinia Venus: -10%; FBPA Giardia inh: 3%; HCV inh: 11%; HCMV inh: -26

Results for COC(=O)c1ccc2c(=O)n(CCCCCC(=O)N3CCN(c4cc(Cl)ccc4C)CC3)c(=O)[nH]c2c1 ?
VACV mCherry inh: -11%; FMDV antiviral: 14µM*; Vaccinia Venus: -9%; HCMV inh: -19

Results for O=C(COc1ccccc1)N1CCN(c2nnc(-c3ccccc3)c3ccccc23)CC1 ?
FMDV antiviral: inconclusive; FBPA Giardia inh: -1%; HCV inh: inconclusive; HCMV inh: inconclusive

What do the screens show for `COc1ccc(C2=NN(C(=O)c3cccs3)C(c3ccccc3OC)C2)cc1OC` (stereo not given)?
VACV mCherry inh: inconclusive; FMDV antiviral: -15%; Vaccinia Venus: -8%; FBPA Giardia inh: -3%; HCV inh: 10µM*; HCMV inh: -38

Results for COc1cc(=O)n2c(c1C(=O)NCc1nonc1C)CCN(C(=O)c1cccc(C)c1C)CC2 ?
VACV mCherry inh: inactive; FMDV antiviral: -2%; Vaccinia Venus: 0%

What do the screens show for `CC(NC(=O)/C(C#N)=C/c1ccc([N+](=O)[O-])o1)c1ccccc1` (stereo not given)?
VACV mCherry inh: 5%; FMDV antiviral: 28µM*; Vaccinia Venus: 74%; FBPA Giardia inh: inconclusive; HCV inh: inconclusive; HCMV inh: -101*

How did COc1cccc(C(=O)OC(C)C(=O)Nc2ccc3c(c2)OCO3)c1 (stereo not given) do in these assays?
FMDV antiviral: -15%; HCV inh: inconclusive; HCMV inh: -13

Results for O=C(O)[C@@H]1C[C@H](CP(=O)(O)O)CCN1 ?
FMDV antiviral: -22%

What do the screens show for `Nc1ncnc(NCc2ccccc2)c1[N+](=O)[O-]`?
VACV mCherry inh: -7%; FMDV antiviral: 9%; Vaccinia Venus: -26%; FBPA Giardia inh: -1%; HCV inh: 12%; HCMV inh: -70*

How did CC(C)(C)c1ccc(-n2ncc3c2CCCC3NC(=O)c2csnn2)cc1 (stereo not given) do in these assays?
VACV mCherry inh: -12%; FMDV antiviral: -22%; Vaccinia Venus: -11%; FBPA Giardia inh: -3%; HCV inh: 5%; HCMV inh: -8

How did CC(C)(C)CC(=O)Nc1cc2c3c(c1)CC(=O)N3CCC2 do in these assays?
FMDV antiviral: 1%; FBPA Giardia inh: 2%; HCV inh: 12%; HCMV inh: -2

Results for O=C(Nc1ccccc1C(=O)O)c1cccc(N2C(=O)c3ccccc3C2=O)c1 ?
VACV mCherry inh: 0%; FMDV antiviral: 41%; Vaccinia Venus: 0%; FBPA Giardia inh: -8%; HCV inh: 9%; HCMV inh: 18

How did N#C/C(=C\c1ccc(O)c(O)c1)C(N)=S do in these assays?
VACV mCherry inh: inactive; FMDV antiviral: -25%; Vaccinia Venus: -6%; FBPA Giardia inh: 14µM*

What do the screens show for `CC(C)CN1C(=O)c2ccc(C(=O)Nc3ccncc3)cc2C1=O`?
FMDV antiviral: 13µM*; FBPA Giardia inh: 1%; HCV inh: 6%; HCMV inh: -31
